Assay results: PubChem BioAssay AID1159580 (chemical genetic matrix, 2015)
The whole screen tested about 5,500 compounds, of which about 2,000 (36%) were called active. Another 18% or so got no clear call; they are omitted. Rule as the data show it: active = normalized growth mostly below about 0.91 (no sharp cut-off); inconclusive = no clear call, values can overlap the other calls; inactive = mostly above about 0.92. This is one part of the list.

Assay: chemical genetic growth profiling, strain panel (AID 1159580);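 also: tested at 20 µM; growth read once vehicle control cultures reached saturation at 30 °C; 1 = growth at the plate median or of vehicle wells; lower values mean less growth of the strain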
Conditions: S. cerevisiae deletion strains, growth OD

Measured: normalized growth

C=C(CC)C(=O)c1ccc(OCC(=O)O)c(Cl)c1Cl
active: locus YJR066W, strain TOR1, active compounds read low 0.708 | locus YKL068W, active compounds read low 0.91 | locus YLR113W, strain HOG1, active compounds read low 0.551 | locus YNL183C, strain NPR1, active compounds read low 0.828 | locus YNL271C, strain bni1, active compounds read low 0.917 | locus YPR141C, strain kar3, active compounds read low 0.902
inactive: locus YJL187C, strain SWE1 (second series), active compounds read low 0.968 | locus YJL187C, strain SWE1, active compounds read low 1 | locus YJR043C, strain POL32, active compounds read low 0.981 | locus YJR075W, strain HOC1, active compounds read low 0.982 | locus YKL009W, strain mrt4, active compounds read low 0.923 | locus YKL085W, strain MDH1 (second series), active compounds read low 0.938 | locus YKL085W, strain MDH1, active compounds read low 0.938 | locus YKL160W, strain elf1, active compounds read low 1.06 | locus YKR001C, strain vps1, active compounds read low 0.906 | locus YKR026C, strain gcn3, active compounds read low 1 | locus YKR091W, strain srl3, active compounds read low 1.01 | locus YLL001W, strain dnm1, active compounds read low 1.05 | locus YLL026W, active compounds read low 1.01 | locus YLL041C, strain sdh2, active compounds read low 1 | locus YLR027C, strain aat2, active compounds read low 0.995 | locus YLR039C, strain RIC1, active compounds read low 0.91 | locus YLR058C, strain SHM2, active compounds read low 0.972 | locus YLR102C, strain apc9, active compounds read low 0.972 | locus YLR221C, strain rsa3, active compounds read low 1.04 | locus YLR258W, strain gsy2, active compounds read low 1.02 | locus YLR262C, strain YPT6 (second series), active compounds read low 1.01 | locus YLR262C, strain YPT6, active compounds read low 0.873 | locus YLR268W, strain sec22, active compounds read low 0.99 | locus YLR320W, strain mms22, active compounds read low 1.08 | locus YLR330W, strain CHS5, active compounds read low 0.978 | locus YLR342W, strain FKS1 (second series), active compounds read low 0.983 | locus YLR342W, strain FKS1, active compounds read low 1.01 | locus YLR357W, strain rsc2, active compounds read low 0.995 | locus YLR370C, strain arc18, active compounds read low 1.02 | locus YLR371W, strain rom2, active compounds read low 0.953 | locus YLR384C, strain iki3, active compounds read low 1.01 | locus YLR418C, strain cdc73, active compounds read low 1 | locus YML016C, strain PPZ1, active compounds read low 0.982 | locus YML032C, strain rad52, active compounds read low 0.962 | locus YML120C, strain ndi1, active compounds read low 1.05 | locus YML124C, strain tub3, active compounds read low 0.98 | locus YMR058W, strain fet3, active compounds read low 1 | locus YMR078C, strain ctf18, active compounds read low 0.962 | locus YMR125W, strain sto1, active compounds read low 1.02 | locus YMR129W, active compounds read low 1.01 | locus YMR205C, strain PFK2, active compounds read low 1.06 | locus YMR223W, strain ubp8, active compounds read low 1.02 | locus YMR231W, strain pep5, active compounds read low 0.978 | locus YMR307W, strain GAS1, active compounds read low 1 | locus YNL067W, strain RPL9B, active compounds read low 0.986 | locus YNL071W, strain lat1, active compounds read low 1.01 | locus YNL209W, strain ssb2, active compounds read low 1.02 | locus YNL233W, strain BNI4, active compounds read low 0.988 | locus YNL248C, strain rpa49, active compounds read low 1.01 | locus YNL250W, strain rad50, active compounds read low 0.913 | locus YNL298W, strain CLA4, active compounds read low 0.912 | locus YNL307C, strain MCK1, active compounds read low 0.98 | locus YNL322C, strain KRE1 (second series), active compounds read low 1.02 | locus YNR049C, strain mso1, active compounds read low 1.01 | locus YNR052C, strain pop2, active compounds read low 0.981 | locus YOL006C, strain TOP1, active compounds read low 1 | locus YOL012C, strain htz1 1.29 | locus YOL147C, strain pex11, active compounds read low 0.99 | locus YOR001W, strain rrp6, active compounds read low 0.948 | locus YOR061W, strain CKA2, active compounds read low 0.964 | locus YOR069W, strain VPS5, active compounds read low 0.988 | locus YOR070C, strain gyp1, active compounds read low 1.04 | locus YOR080W, strain dia2, active compounds read low 1.01 | locus YOR083W, strain WHI5, active compounds read low 1.05 | locus YOR106W, strain vam3, active compounds read low 1.04 | locus YOR136W, strain idh2, active compounds read low 0.979 | locus YOR144C, strain elg1, active compounds read low 0.989 | locus YOR184W, strain ser1, active compounds read low 0.991 | locus YOR231W, strain MKK1, active compounds read low 0.909 | locus YOR265W, strain rbl2, active compounds read low 1.01 | locus YOR270C, strain vph1, active compounds read low 1.08 | locus YOR290C, strain snf2, active compounds read low 1.01 | locus YOR316C, strain cot1, active compounds read low 0.96 | locus YPL051W, strain arl3, active compounds read low 0.992 | locus YPL078C, strain atp4, active compounds read low 1.04 | locus YPL106C, strain sse1, active compounds read low 1.01 | locus YPL240C, strain hsp82, active compounds read low 1.02 | locus YPL241C, strain CIN2, active compounds read low 0.983 | locus YPL256C, strain CLN2, active compounds read low 0.899 | locus YPR119W, strain clb2, active compounds read low 0.973 | locus YPR163C, strain tif3, active compounds read low 0.981 | locus YPR167C, strain met16, active compounds read low 0.989 | strain wtn01, active compounds read low 0.997
